In publication PMC9838217, “Structure of SALL4 zinc finger domain reveals link between AT-rich DNA binding and Okihiro syndrome”:
Residue numbers refer to the chain shown, from its start.

Experiments:
[1] = molecular target: T1, SALL4 ZFC4 R900W (HT-SELEX) (Mus musculus, UniProt Q8BX22 870-940, R900W); test: HT-SELEX; high values mean tight binding; settings: protein: recombinant; vector His6-GST; dsDNA, one strand shown
T1 sequence: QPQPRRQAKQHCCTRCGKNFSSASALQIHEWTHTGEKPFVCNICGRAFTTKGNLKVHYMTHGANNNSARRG
How it was run: (§1)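 DNA from a random library (1.5 µg in the first cycle, 200 ng afterwards) was incubated with purified recombinant mouse SALL4 zinc finger cluster 4, residues 870–940 (1 µg), for 10 min at room temperature in 100 µl buffer: 10 mM Tris–HCl pH 7.5, 50 mM NaCl, poly(dI-dC), DTT. Bound complexes were pulled down on Ni2+ beads, washed and PCR-amplified, and the selection was repeated for up to 6 cycles in triplicate. MiSeq reads were scanned for 6-mers, and binding signal is each canonical k-mer's read fraction as fold change over the initial random library.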

[2] = molecular target: T2, SALL4 ZFC4 G921D (HT-SELEX) (Mus musculus, UniProt Q8BX22 870-940, G921D); test: HT-SELEX; high values mean tight binding; settings: protein: recombinant; vector His6-GST; dsDNA, one strand shown
T2 sequence: T1 sequence with W31R, G52D
How it was run: as §1

Sequence | binding signal [1] [fold-change vs cycle 0] | binding signal [2] [fold-change vs cycle 0]
GCCCCC | 0.107 ± 0.0111 | 0.213 ± 0.0572
CGTTGC | 0.331 ± 0.00332 | 0.435 ± 0.0499
GGTCGA | 0.33 ± 0.0136 | 0.48 ± 0.0759
GGCTCA | 0.336 ± 0.00359 | 0.477 ± 0.0634
CCACCC | 0.298 ± 0.0277 | 0.395 ± 0.0676
GCTCGA | 0.308 ± 0.00752 | 0.475 ± 0.0642
AGTCGC | 0.244 ± 0.0172 | 0.386 ± 0.0654
CGCCAG | 0.103 ± 0.00325 | 0.214 ± 0.0676
CCTGCG | 0.145 ± 0.0224 | 0.246 ± 0.0829
GCCGGA | 0.106 ± 0.00682 | 0.224 ± 0.0644
AGGGCG | 0.146 ± 0.011 | 0.26 ± 0.0708
CGCGAC | 0.088 ± 0.0103 | 0.202 ± 0.0599
ACAGCC | 0.328 ± 0.00712 | 0.462 ± 0.0935
CTTGGC | 0.308 ± 0.0227 | 0.45 ± 0.0809
AGCGTG | 0.35 ± 0.0043 | 0.476 ± 0.0501
ACGGGC | 0.131 ± 0.00526 | 0.241 ± 0.0805
GTGCCA | 0.266 ± 0.0277 | 0.416 ± 0.0672
ACGCCA | 0.244 ± 0.0178 | 0.368 ± 0.0567
GCGGCA | 0.0597 ± 0.00711 | 0.158 ± 0.0724
GCCTCC | 0.209 ± 0.0253 | 0.334 ± 0.0802
CAGGCG | 0.129 ± 0.00318 | 0.24 ± 0.0647

Sequence | binding signal [1] [fold-change vs cycle 0] | binding signal [2] [fold-change vs cycle 0]
CCAGCC | 0.149 ± 0.0151 | 0.273 ± 0.0654
GGCAAC | 0.322 ± 0.0219 | 0.438 ± 0.0577
ACGCTG | 0.298 ± 0.0226 | 0.41 ± 0.058
CCCGCC | 0.0634 ± 0.0031 | 0.164 ± 0.0698
AGCACG | 0.337 ± 0.0173 | 0.468 ± 0.0696
CATGCG | 0.296 ± 0.011 | 0.441 ± 0.076
CCTGCC | 0.172 ± 0.00852 | 0.294 ± 0.0738
AGGCCA | 0.313 ± 0.0175 | 0.446 ± 0.0657
CCGCGA | 0.102 ± 0.00288 | 0.221 ± 0.0689
CGCACA | 0.229 ± 0.0112 | 0.353 ± 0.0588
ATGGCC | 0.263 ± 0.0192 | 0.413 ± 0.0521
GCCGCA | 0.0591 ± 0.00535 | 0.149 ± 0.0608
CTGCCC | 0.166 ± 0.00951 | 0.291 ± 0.0763
AGACGC | 0.274 ± 0.0116 | 0.405 ± 0.0774
CGCCGA | 0.0711 ± 0.00229 | 0.179 ± 0.0757
GCCGCC | 0.0335 ± 0.00625 | 0.107 ± 0.0564
CAAGCG | 0.313 ± 0.0138 | 0.452 ± 0.0669
CAGCCA | 0.309 ± 0.0234 | 0.442 ± 0.0984
GGCACA | 0.256 ± 0.0249 | 0.414 ± 0.0716
AGCAGC | 0.286 ± 0.013 | 0.426 ± 0.0467
